Measurements from PubChem BioAssay (Tox21).
Results filed as inconclusive are left out. Active and inactive are the calls of the source. Unless noted, calls follow the shape of the full dose curve.

Experiments:
[1] = biological target: Acetylcholinesterase (Homo sapiens) (UniProt P22303); experiment: Acetylcholinesterase (AChE) small molecule antagonists: enzyme-based qHTS assay (AID 1347397); settings: Potency: AChE enzyme activity inhibition; outcome: AChE enzyme activity inhibition; also: nearly all actives have a fitted effect of over 55% in size
How it was run: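 rhAChE 50 mU/mL (dispensed) + cpd or DMSO, 30 min RT; add DTNB/acetylthiocholine cocktail, 10 min RT; colorimetric thiocholine readout. qHTS, 1536-well format.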

[2] = biological target: Acetylcholinesterase (Homo sapiens) (UniProt P22303); experiment: Acetylcholinesterase (AChE) small molecule antagonists: enzyme-based qHTS assay with human liver microsomes (AID 1347399); settings: Potency: qHTS inhibition; outcome: qHTS inhibition; also: nearly all actives have a fitted effect of over 60% in size
How it was run: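 Recombinant human AChE (50 mU/mL in the enzyme mix) and human liver microsomes (0.25 mg/mL final) were preincubated with compound and NADPH (0.25 mg/mL final) for 30 min at 37 C. Acetylthiocholine/DTNB was then added; thiocholine was read colorimetrically after 10 min at room temperature.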

[3] = biological target: Acetylcholinesterase (Homo sapiens) (UniProt P22303); experiment: Acetylcholinesterase (AChE) small molecule antagonists: fluorescence cell-based qHTS assay (AID 1347398); settings: Potency: AChE activity; outcome: AChE activity; also: nearly all actives have a fitted effect of over 50% in size
How it was run: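 Read-out is Thiolite Green fluorescence at Ex/Em = 490/520 nm, formed by reaction with thiocholine released when cellular AChE in SH-SY5Y cells hydrolyzes acetylthiocholine. Compounds were preincubated 30 min at 37 C before substrate.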

[4] = qHTS assay for small molecule agonists of the p53 signaling pathway (AID 651631); also: nearly all actives have a fitted effect of over 15% in size
How it was run: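 We treat p53RE-bla HCT-116 cells with compounds for 16 h at 37 °C, add LiveBLAzer B/G FRET substrate for 2 h at room temperature, and measure fluorescence intensity.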

[5] = qHTS assay for small molecules that induce genotoxicity in human embryonic kidney cells expressing luciferase-tagged ATAD5 (AID 651632; active = well fitted curve in the direction sought with a large enough effect in the repeat runs; an effect the other way counts as inactive or inconclusive; also: nearly all actives have a fitted effect of over 15% in size)
How it was run: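 HEK293T cells carrying luciferase-tagged ATAD5 were given compound or DMSO vehicle and incubated 16 hr at 37C, 5% CO2. Luciferase activity was read after 30 min at room temperature with Amplite; a rise signals genotoxic stress.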

[6] = qHTS assay for small molecule agonists of the p53 signaling pathway - cell viability (AID 651633);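 also: p53RE-bla HCT reporter cells with a stable beta-lactamase p53 reporter; series mostly up to about 83 µM; nearly all actives have a fitted effect of over 30% in size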
How it was run: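 Viability counter-read: CellTiter-Glo luminescence (30 min, room temperature) in the same p53RE-bla plates. These plates had been exposed to compounds for 16 h at 37 C.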

[7] = qHTS assay for small molecules that induce genotoxicity in human embryonic kidney cells expressing luciferase-tagged ATAD5 - cell viability (AID 651634); also: nearly all actives have a fitted effect of over 25% in size
How it was run: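 HEK293T cells carrying luciferase-tagged ATAD5, 2,000 cells/well, exposed to compound for 15.5 hr at 37C. Viability read as live-cell protease activity by CellTiter-Fluor fluorescence after 30 min at 37C.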

[8] = qHTS assay for small molecule disruptors of the mitochondrial membrane potential - cell viability (AID 720634);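 also: human HepG2 liver cancer cells; series mostly up to about 83 µM; nearly all actives have a fitted effect of over 20% in size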
How it was run: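 HepG2 cells, 2,000 per well, attached overnight, then treated 1 hr at 37 C, 5% CO2. Viability read as ATP by CellTiter-Glo luminescence after 30 min at room temperature. Read in the same wells as the m-MPI membrane-potential dye assay.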

[9] = qHTS assay to test for compound auto fluorescence at 590 nm (red) in HepG2 cells (AID 720674; active = well fitted curve in the direction sought with a large enough effect in the repeat runs; an effect the other way counts as inactive or inconclusive)
How it was run: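 We screened compounds on adherent HepG2 cells, incubating them for an hour at 37 C in 5% CO2 before reading emission at 590 nm under 540 nm excitation; values reflect equivalence to Rose Bengal sodium fluorescence.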

[10] = qHTS assay to test for compound auto fluorescence at 535 nm (green) in HepG2 cells (AID 720675; active = well fitted curve in the direction sought with a large enough effect in the repeat runs; an effect the other way counts as inactive or inconclusive)
[11] = qHTS assay to test for compound auto fluorescence at 460 nm (blue) in HEK293 cells (AID 720678; active = well fitted curve in the direction sought with a large enough effect in the repeat runs; an effect the other way counts as inactive or inconclusive)
How it was run: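 HEK293, 2,000 cells/well, 10% dialyzed FBS; attach 4-5 hr 37C; pin compound or DMSO; o/n 37C/5% CO2; fluorescence 405/460 nm; triamterene-equivalent units.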

[12] = qHTS assay to test for compound auto fluorescence at 590 nm (red) in HEK293 cells (AID 720679; active = well fitted curve in the direction sought with a large enough effect in the repeat runs; an effect the other way counts as inactive or inconclusive)
How it was run: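 Intensity at 540nm excitation and 590nm emission is reported as Rose Bengal sodium-equivalent autofluorescence. Measurements followed overnight exposure (37C, 5% CO2) of HEK293 cells, 2,000 per well, to 23 nL compound.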

[13] = qHTS assay to test for compound auto fluorescence at 535 nm (green) in HEK293 cells (AID 720680; active = well fitted curve in the direction sought with a large enough effect in the repeat runs; an effect the other way counts as inactive or inconclusive)
[14] = qHTS assay to test for compound auto fluorescence at 460 nm (blue) in HEK293 cell free culture (AID 720681; active = well fitted curve in the direction sought with a large enough effect in the repeat runs; an effect the other way counts as inactive or inconclusive)
How it was run: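 Blue fluorescence (Ex 405/Em 460 nm, triamterene-equivalent) was read immediately after pin transfer of compound or DMSO into medium (DMEM, 10% FBS) without cells.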

[15] = qHTS assay to test for compound auto fluorescence at 535 nm (green) in HEK293 cell free culture (AID 720682; active = well fitted curve in the direction sought with a large enough effect in the repeat runs; an effect the other way counts as inactive or inconclusive)
How it was run: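 Green-channel intensity (Ex/Em 485/535 nm) was recorded from compound-treated wells containing only DMEM with 10% FBS. Fluorescein provided the equivalency standard.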

[16] = qHTS assay to test for compound auto fluorescence at 590 nm (red) in HEK293 cell free culture (AID 720683; active = well fitted curve in the direction sought with a large enough effect in the repeat runs; an effect the other way counts as inactive or inconclusive)
How it was run: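 Red-channel autofluorescence of compounds in culture medium (DMEM, 10% FBS), no cells, measured at 540/590 nm. Rose Bengal sodium is the reference fluorophore for equivalence.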

[17] = qHTS assay to test for compound auto fluorescence at 590 nm (red) in HepG2 cell free culture (AID 720684; active = well fitted curve in the direction sought with a large enough effect in the repeat runs; an effect the other way counts as inactive or inconclusive)
How it was run: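 Steps: dispense MEM/10% FBS medium, no cells; pin compound or DMSO vehicle; read red channel, Ex/Em 540/590 nm. Output given as Rose Bengal sodium equivalents.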

[18] = qHTS assay to test for compound auto fluorescence at 460 nm (blue) in HepG2 cell free culture (AID 720685; active = well fitted curve in the direction sought with a large enough effect in the repeat runs; an effect the other way counts as inactive or inconclusive)
How it was run: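 Compound (23 nL) or DMSO pinned into cell-free MEM with 10% FBS; blue fluorescence read at 405/460 nm excitation/emission, expressed as auto-fluorescence equivalency to triamterene.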

[19] = qHTS assay to test for compound auto fluorescence at 535 nm (green) in HepG2 cell free culture (AID 720686; active = well fitted curve in the direction sought with a large enough effect in the repeat runs; an effect the other way counts as inactive or inconclusive)
[20] = qHTS assay to test for compound auto fluorescence at 460 nm (blue) in HepG2 cells (AID 720687; active = well fitted curve in the direction sought with a large enough effect in the repeat runs; an effect the other way counts as inactive or inconclusive)
How it was run: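 Blue-channel autofluorescence (Ex/Em 405/460 nm, triamterene-equivalent) was measured after 1 hr compound exposure at 37 C, 5% CO2. Cells were HepG2, plated overnight at 37 C in MEM plus 10% FBS.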

[21] = biological target: Glucocorticoid receptor (Homo sapiens) (UniProt P04150); experiment: qHTS assay to identify small molecule agonists of the glucocorticoid receptor (GR) signaling pathway (AID 720691; active = well fitted activation curve with a large enough effect in the signal ratio in the repeat runs, not every such curve was filed as active; the % refers to the signal ratio)
How it was run: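 GR-bla HeLa cells carrying a GRE-driven beta-lactamase reporter, exposed to compounds for 18 h at 37 C. Reporter activation read as fluorescence after 2 h with LiveBLAzer B/G FRET substrate at room temperature.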

[22] = biological target: Glucocorticoid receptor (Homo sapiens) (UniProt P04150); experiment: qHTS assay to identify small molecule antagonists of the glucocorticoid receptor (GR) signaling pathway (AID 720692; active = well fitted inhibition curve with a large enough effect in the signal ratio in the repeat runs, not every such curve was filed as active; the % refers to the signal ratio)
How it was run: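 GR-bla HeLa cells carrying a GRE-driven beta-lactamase reporter received compound after 4 h plating, then dexamethasone (5 nM final). After 18 h at 37C, the FRET substrate was loaded for 2 h at room temperature and fluorescence read.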

[23] = qHTS assay to identify small molecule antagonists of the glucocorticoid receptor (GR) signaling pathway - cell viability counter screen (AID 720693; active = well fitted curve in the direction sought with a large enough effect in the repeat runs; an effect the other way counts as inactive or inconclusive; also: nearly all actives have a fitted effect of over 55% in size)
[24] = qHTS assay for identifying genotoxic compounds that show differential cytotoxicity against isogenic chicken DT40 cell lines with known DNA damage response pathways - Rev3 mutant cell line (AID 743014; active = well fitted curve in the direction sought with a large enough effect in the repeat runs; an effect the other way counts as inactive or inconclusive; also: nearly all actives have a fitted effect of over 55% in size)
[25] = qHTS assay for identifying genotoxic compounds that show differential cytotoxicity against isogenic chicken DT40 cell lines with known DNA damage response pathways - Rad54/Ku70 mutant cell line (AID 743015; active = well fitted curve in the direction sought with a large enough effect in the repeat runs; an effect the other way counts as inactive or inconclusive; also: nearly all actives have a fitted effect of over 60% in size)
[26] = qHTS assay to identify small molecule antagonists of the androgen receptor (AR) signaling pathway - cell viability counter screen (AID 743033; active = well fitted curve in the direction sought with a large enough effect in the repeat runs; an effect the other way counts as inactive or inconclusive; also: nearly all actives have a fitted effect of over 45% in size)
[27] = qHTS assay to identify small molecule antagonists of the androgen receptor (AR) signaling pathway using the MDA cell line - cell viability counter screen (AID 743041; active = well fitted curve in the direction sought with a large enough effect in the repeat runs; an effect the other way counts as inactive or inconclusive; also: nearly all actives have a fitted effect of over 45% in size)
How it was run: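 Cells were plated at 3,000 per well and left 5 h. Compounds in DMSO were then pinned in, followed by R1881. After 16 h at 37C, CellTiter-Fluor fluorescence gave viability.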

[28] = qHTS assay to identify small molecule antagonists of the thyroid receptor (TR) signaling pathway - cell viability counter screen (AID 743064; active = well fitted curve in the direction sought with a large enough effect in the repeat runs; an effect the other way counts as inactive or inconclusive; also: nearly all actives have a fitted effect of over 50% in size)
How it was run: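 In rat pituitary GH3.TRE-Luc reporter cells co-exposed to compound and 1 nM T3 for 23.5 h, cytotoxicity was assessed with CellTiter-Fluor in the same wells, read by fluorescence.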

[29] = qHTS assay to identify small molecule antagonists of the thyroid receptor (TR) signaling pathway (AID 743065; active = well fitted curve in the direction sought with a large enough effect in the repeat runs; an effect the other way counts as inactive or inconclusive; also: series mostly up to about 70 µM; nearly all actives have a fitted effect of over 55% in size)
How it was run: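 Antagonism measured as loss of luciferase signal in GH3 cells stably carrying a TRE-luciferase reporter, co-treated with compound and T3 (1 nM final) for 23.5 h at 37 C. Viability was read in the same well by CellTiter-Fluor.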

[30] = tested on: thyroid hormone receptor (rat, GH3 cells); experiment: qHTS assay to identify small molecule agonists of the thyroid receptor (TR) signaling pathway (AID 743066)
[31] = biological target: Estrogen receptor (Homo sapiens) (UniProt P03372); experiment: qHTS assay to identify small molecule antagonists of the estrogen receptor alpha (ER-alpha) signaling pathway (AID 743069; active = well fitted curve in the direction sought with a large enough effect in the signal ratio in the repeat runs, not every such curve was filed as active; the % refers to the signal ratio)
How it was run: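 ER-alpha-UAS-bla GripTite HEK293 line; 2% charcoal-stripped FBS overnight; plated, 4 hr 37C/5% CO2; cpd in DMSO + 17beta-estradiol, 18 hr 37C; LiveBLAzer B/G FRET substrate 2 hr RT; fluorescence intensity.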

[32] = qHTS assay to identify small molecule antagonists of the estrogen receptor alpha (ER-alpha) signaling pathway - cell viability counter screen (AID 743074);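 also: HEK293 cells carrying ER-alpha-UAS-bla reporter stimulated with 17beta-estradiol; nearly all actives have a fitted effect of over 45% in size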
[33] = biological target: Estrogen receptor (Homo sapiens) (UniProt P03372); experiment: qHTS assay to identify small molecule agonists of the estrogen receptor alpha (ER-alpha) signaling pathway (AID 743075);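 also: HEK293 GripTite cells with ER-alpha and UAS-driven beta-lactamase reporter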
[34] = biological target: Estrogen receptor (Homo sapiens) (UniProt P03372); experiment: qHTS assay to identify small molecule agonists of the estrogen receptor alpha (ER-alpha) signaling pathway using the BG1 cell line (AID 743079; active = well fitted curve in the direction sought with a large enough effect in the repeat runs; an effect the other way counts as inactive or inconclusive; also: nearly all actives have a fitted effect of over 20% in size)
[35] = qHTS assay to identify small molecule antagonists of the estrogen receptor alpha (ER-alpha) signaling pathway using the BG1 cell line (AID 743080);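 also: BG1 cells stimulated with 17beta-estradiol alongside compound; series mostly up to about 70 µM; nearly all actives have a fitted effect of over 25% in size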
How it was run: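 BG1Luc4E2, endogenous ER-alpha, 4xERE-luc; 5 d charcoal-stripped FBS, phenol red free; 24 h plating; cpd + 17beta-estradiol 21.5 h, 37 C/5% CO2; CellTiter-Fluor viability 30 min, then ONE-Glo luciferase 30 min RT.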

[36] = qHTS assay to identify small molecule antagonists of the estrogen receptor alpha (ER-alpha) signaling pathway using the BG1 cell line - cell viability counter screen (AID 743081; active = well fitted curve in the direction sought with a large enough effect in the repeat runs; an effect the other way counts as inactive or inconclusive;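 also: compound given together with 17beta-estradiol as the ER stimulus; series mostly up to about 70 µM; nearly all actives have a fitted effect of over 45% in size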)
Aromatase (Homo sapiens) = Aromatase (Homo sapiens) (UniProt P11511); experiment: qHTS assay to identify aromatase inhibitors (AID 743083; active = well fitted curve in the direction sought with a large enough effect in the repeat runs; an effect the other way counts as inactive or inconclusive)
[37] = qHTS assay to identify aromatase inhibitors - cell viability counter screen (AID 743084; active = well fitted curve in the direction sought with a large enough effect in the repeat runs; an effect the other way counts as inactive or inconclusive)
[38] = biological target: Aryl hydrocarbon receptor (Homo sapiens) (UniProt P35869); experiment: qHTS assay to identify small molecule that activate the aryl hydrocarbon receptor (AhR) signaling pathway (AID 743085; active = well fitted curve in the direction sought with a large enough effect in the repeat runs; an effect the other way counts as inactive or inconclusive;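 also: HG2L7.5c1 human HepG2 liver cells with stably integrated DRE-driven firefly reporter; series mostly up to about 70 µM; nearly all actives have a fitted effect of over 15% in size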)
How it was run: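 AhR agonist activity is inferred from enhanced light output of a DRE-controlled firefly luciferase reporter in HepG2 cells, measured with ONE-Glo following 24 h treatment at 37C.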

[39] = qHTS assay to identify small molecule that activate the aryl hydrocarbon receptor (AhR) signaling pathway - cell viability counter screen (AID 743086; active = well fitted curve in the direction sought with a large enough effect in the repeat runs; an effect the other way counts as inactive or inconclusive)
How it was run: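 Cytotoxicity counter screen: CellTiter-Fluor signal (30 min, 37 C) in 4000 HepG2 cells/well carrying the DRE-luciferase reporter, following 24 h compound exposure at 37 C.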

[40] = biological target: Peroxisome proliferator-activated receptor gamma (Homo sapiens) (UniProt P37231); experiment: qHTS assay to identify small molecule agonists of the peroxisome proliferator-activated receptor gamma (PPARg) signaling pathway (AID 743094; active = well fitted activation curve with a large enough effect in the signal ratio in the repeat runs, not every such curve was filed as active; the % refers to the signal ratio)
How it was run: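 GeneBLAzer PPARg UAS-bla HEK293H cells were plated, rested 5 h, then exposed to compounds for 17 h at 37C. Beta-lactamase activity was read by LiveBLAzer B/G FRET substrate fluorescence after 1 h at room temperature.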

Measured: Potency

Acetylcholinesterase (Homo sapiens), sequence (P22303 whole entry, looked up): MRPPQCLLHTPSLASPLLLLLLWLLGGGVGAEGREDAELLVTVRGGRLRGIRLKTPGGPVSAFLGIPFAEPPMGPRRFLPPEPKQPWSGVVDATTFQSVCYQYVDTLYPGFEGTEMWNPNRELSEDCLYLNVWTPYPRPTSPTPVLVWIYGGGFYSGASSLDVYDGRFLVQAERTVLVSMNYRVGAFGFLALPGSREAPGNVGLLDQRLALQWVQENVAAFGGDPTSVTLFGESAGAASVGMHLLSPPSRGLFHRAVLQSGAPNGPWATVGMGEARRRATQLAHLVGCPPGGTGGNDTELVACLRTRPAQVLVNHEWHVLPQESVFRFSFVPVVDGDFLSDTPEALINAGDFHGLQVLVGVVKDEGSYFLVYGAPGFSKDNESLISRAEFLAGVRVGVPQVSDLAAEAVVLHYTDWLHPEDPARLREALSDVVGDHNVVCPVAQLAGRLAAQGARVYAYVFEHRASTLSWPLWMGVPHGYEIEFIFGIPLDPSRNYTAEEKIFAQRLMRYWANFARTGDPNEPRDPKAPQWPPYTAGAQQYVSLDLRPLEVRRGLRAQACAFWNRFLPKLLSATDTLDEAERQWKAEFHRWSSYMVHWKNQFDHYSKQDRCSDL
Estrogen receptor (Homo sapiens), sequence (P03372 whole entry, looked up): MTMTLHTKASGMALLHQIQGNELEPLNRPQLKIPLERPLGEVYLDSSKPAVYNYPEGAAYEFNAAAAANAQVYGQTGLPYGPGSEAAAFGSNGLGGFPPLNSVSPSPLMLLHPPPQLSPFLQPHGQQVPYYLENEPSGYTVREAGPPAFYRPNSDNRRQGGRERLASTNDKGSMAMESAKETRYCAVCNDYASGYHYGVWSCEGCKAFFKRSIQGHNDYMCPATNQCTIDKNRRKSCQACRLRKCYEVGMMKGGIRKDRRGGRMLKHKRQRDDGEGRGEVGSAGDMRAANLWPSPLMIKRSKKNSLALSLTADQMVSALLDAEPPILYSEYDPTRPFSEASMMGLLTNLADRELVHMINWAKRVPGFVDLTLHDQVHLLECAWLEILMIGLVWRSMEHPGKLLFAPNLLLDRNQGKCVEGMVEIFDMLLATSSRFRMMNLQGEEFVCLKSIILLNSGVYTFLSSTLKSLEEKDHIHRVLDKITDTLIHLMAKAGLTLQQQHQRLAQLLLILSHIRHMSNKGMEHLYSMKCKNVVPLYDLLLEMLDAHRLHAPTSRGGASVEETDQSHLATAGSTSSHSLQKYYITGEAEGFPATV
Glucocorticoid receptor (Homo sapiens), sequence (P04150 whole entry, looked up): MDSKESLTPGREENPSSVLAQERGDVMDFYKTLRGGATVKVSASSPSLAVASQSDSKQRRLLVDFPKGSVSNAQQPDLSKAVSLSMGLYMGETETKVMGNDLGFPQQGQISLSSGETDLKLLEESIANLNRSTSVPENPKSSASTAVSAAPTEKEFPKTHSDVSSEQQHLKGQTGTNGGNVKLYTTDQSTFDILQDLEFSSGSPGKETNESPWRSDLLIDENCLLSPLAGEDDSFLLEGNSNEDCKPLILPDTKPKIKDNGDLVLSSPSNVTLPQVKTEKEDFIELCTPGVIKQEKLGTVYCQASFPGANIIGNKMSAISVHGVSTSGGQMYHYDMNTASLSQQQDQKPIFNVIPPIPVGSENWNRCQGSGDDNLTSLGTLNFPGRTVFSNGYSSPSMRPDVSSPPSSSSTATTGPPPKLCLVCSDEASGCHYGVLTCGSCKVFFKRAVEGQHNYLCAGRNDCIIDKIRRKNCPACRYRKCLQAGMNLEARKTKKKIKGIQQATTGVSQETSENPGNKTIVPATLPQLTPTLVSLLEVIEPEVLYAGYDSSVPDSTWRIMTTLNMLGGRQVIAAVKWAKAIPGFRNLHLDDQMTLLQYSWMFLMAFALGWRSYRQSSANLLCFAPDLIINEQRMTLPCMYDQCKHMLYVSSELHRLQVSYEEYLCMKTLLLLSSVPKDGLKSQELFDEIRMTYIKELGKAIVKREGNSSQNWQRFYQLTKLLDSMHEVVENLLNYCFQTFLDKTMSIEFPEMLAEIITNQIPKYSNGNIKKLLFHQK
Aromatase (Homo sapiens), sequence (P11511 whole entry, looked up): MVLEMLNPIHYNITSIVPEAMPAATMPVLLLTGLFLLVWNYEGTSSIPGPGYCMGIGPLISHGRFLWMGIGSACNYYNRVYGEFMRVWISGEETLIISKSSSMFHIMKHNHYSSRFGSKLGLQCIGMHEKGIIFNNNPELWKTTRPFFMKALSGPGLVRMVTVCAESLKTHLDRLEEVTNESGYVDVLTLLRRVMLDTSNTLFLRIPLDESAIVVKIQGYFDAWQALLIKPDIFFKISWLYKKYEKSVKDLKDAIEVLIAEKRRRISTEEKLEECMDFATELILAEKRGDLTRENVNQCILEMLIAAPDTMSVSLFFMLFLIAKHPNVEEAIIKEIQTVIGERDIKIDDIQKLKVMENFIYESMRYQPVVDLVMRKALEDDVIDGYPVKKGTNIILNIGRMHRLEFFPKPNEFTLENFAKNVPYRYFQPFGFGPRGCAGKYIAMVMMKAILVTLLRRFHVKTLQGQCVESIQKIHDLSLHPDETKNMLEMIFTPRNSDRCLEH
Peroxisome proliferator-activated receptor gamma (Homo sapiens), sequence (P37231 whole entry, looked up): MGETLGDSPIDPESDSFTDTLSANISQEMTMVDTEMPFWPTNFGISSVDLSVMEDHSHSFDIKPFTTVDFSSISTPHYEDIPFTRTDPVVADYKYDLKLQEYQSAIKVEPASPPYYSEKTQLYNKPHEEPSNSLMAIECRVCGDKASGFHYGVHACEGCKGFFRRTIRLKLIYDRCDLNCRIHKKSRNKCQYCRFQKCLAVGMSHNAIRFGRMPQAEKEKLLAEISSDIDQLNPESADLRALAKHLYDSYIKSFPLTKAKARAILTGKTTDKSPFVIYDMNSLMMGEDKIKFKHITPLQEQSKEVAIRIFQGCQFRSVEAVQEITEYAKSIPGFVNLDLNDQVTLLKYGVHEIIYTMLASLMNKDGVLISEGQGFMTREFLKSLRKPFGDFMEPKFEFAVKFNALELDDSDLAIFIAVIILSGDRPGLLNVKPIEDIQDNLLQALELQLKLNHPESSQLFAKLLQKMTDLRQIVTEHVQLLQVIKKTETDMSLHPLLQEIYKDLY
Aryl hydrocarbon receptor (Homo sapiens), sequence (P35869 whole entry, looked up): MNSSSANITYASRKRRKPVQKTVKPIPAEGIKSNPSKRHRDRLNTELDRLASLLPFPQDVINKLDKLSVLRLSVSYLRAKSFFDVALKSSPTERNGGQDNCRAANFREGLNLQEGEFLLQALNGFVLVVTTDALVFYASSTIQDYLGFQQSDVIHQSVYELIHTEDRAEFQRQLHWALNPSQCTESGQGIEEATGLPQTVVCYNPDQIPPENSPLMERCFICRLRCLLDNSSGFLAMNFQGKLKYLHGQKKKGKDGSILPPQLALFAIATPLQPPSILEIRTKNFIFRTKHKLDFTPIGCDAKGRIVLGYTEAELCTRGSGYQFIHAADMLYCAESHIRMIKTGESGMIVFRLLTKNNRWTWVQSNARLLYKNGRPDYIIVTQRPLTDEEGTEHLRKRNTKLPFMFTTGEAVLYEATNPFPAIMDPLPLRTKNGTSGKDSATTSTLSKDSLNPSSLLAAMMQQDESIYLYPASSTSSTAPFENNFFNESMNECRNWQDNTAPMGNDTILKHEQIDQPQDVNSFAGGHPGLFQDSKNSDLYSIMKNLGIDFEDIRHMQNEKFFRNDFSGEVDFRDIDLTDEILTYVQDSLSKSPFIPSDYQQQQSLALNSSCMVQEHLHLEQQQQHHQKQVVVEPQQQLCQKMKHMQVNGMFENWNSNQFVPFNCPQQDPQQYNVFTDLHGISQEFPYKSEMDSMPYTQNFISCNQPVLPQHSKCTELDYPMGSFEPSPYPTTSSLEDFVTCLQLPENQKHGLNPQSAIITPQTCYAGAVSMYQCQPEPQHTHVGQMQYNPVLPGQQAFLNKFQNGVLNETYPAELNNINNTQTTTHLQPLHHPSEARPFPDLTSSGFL

C1COC(NC(C2CC2)C2CC2)=N1
inactive: [1] | [2]

CCn1c2ccccc2c2ccccc21
inactive: [1] | [3] | [2]

CCCCCC[C@@H](O)C/C=C\CCCCCCCC(=O)OC
inactive: [1] | [3] | [2]

C[C@]12CCC(=O)C=C1CC[C@@H]1[C@@H]2[C@@H](O)C[C@@]2(C)[C@H]1CC[C@]2(O)C(=O)COC(=O)CCC(=O)O
inactive: [1] | [3] | [2]

Cn1cnc2c(F)c(Nc3ccc(Br)cc3Cl)c(C(=O)NOCCO)cc21
inactive: [1] | [3] | [2]

CC(C=O)Cc1ccc(C(C)C)cc1 (stereo unspecified)
inactive: [1] | [3] | [2]

O=Cc1ccccc1C=O
inactive: [1] | [3] | [2]

CC(=O)O[C@]1(C(C)=O)CC[C@H]2[C@@H]3C=C(Cl)C4=CC(=O)[C@@H]5C[C@@H]5[C@]4(C)[C@H]3CC[C@@]21C
inactive: [1] | [3] | [2]

CCNC1(c2cccs2)CCCCC1=O (stereo unspecified)
inactive: [4] | [5] | [6] | [7] | [8] | [9] | [10] | [11] | [12] | [13] | [14] | [15] | [16] | [17] | [18] | [19] | [20] | [21] | [22] | [23] | [24] | [25] | [26] | [27] | [28] | [29] | [30] | [31] | [32] | [33] | [34] | [35] | [36] | Aromatase (Homo sapiens) | [37] | [38] | [39] | [40]
